Counter-ions that a name gives are not always drawn. ± gives the standard deviation of the averaged measurements.
System: E. coli TESEC Mtb Alr
Assay: growth (OD600 after 10 h); higher = more growth (less inhibition)
Conditions: compound 0.1 mM
Description: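 TESEC Mtb Alr E. coli, or the Alr+ wild-type control, in 384-well plates with Prestwick library compounds at 0.1 mM and 1% DMSO, across arabinose induction levels of 1E3 to 1E7 nM. Growth is read as OD600 after 10 h at 37 °C in triplicate biological replicates.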

[1] = arabinose 1000 nM, raw OD600 reference: median of DMSO wells 0.294, cell-free background 0.041
[2] = arabinose 10000 nM, raw OD600 reference: median of DMSO wells 0.264, cell-free background 0.041
[3] = arabinose 100000 nM, raw OD600 reference: median of DMSO wells 0.201, cell-free background 0.041
[4] = arabinose 1000000 nM, raw OD600 reference: median of DMSO wells 0.193, cell-free background 0.041
[5] = arabinose 10000000 nM, raw OD600 reference: median of DMSO wells 0.146, cell-free background 0.041

What does the source list for `Nc1nc(/C(=C/CC(=O)O)C(=O)N[C@@H]2C(=O)N3C(C(=O)O)=CCS[C@H]23)cs1` [Ceftibuten]?
growth [1]: 0.0633 ± 0.0031; growth [2]: 0.04393 ± 0.00032; growth [3]: 0.141 ± 0.012; growth [4]: 0.138 ± 0.0075; growth [5]: 0.177 ± 0.004

How did the growth [1] turn out when `NNC(=O)c1ccncc1` [Isoniazid] was run?
Its growth is 0.288 ± 0.006.

What about the growth [2] of the same compound?
Its growth is 0.275 ± 0.0043.

What about the growth [3] of the same compound?
The growth was 0.239 ± 0.052.

And the growth [4]?
Its growth is 0.186 ± 0.007.

What about the growth [5] of the same compound?
Its growth is 0.139 ± 0.0028.

With `C[C@]12C=CC(=O)C=C1CC[C@@H]1[C@@H]2C(=O)C[C@@]2(C)[C@H]1CC[C@]2(O)C(=O)CO` [Prednisone] as the compound, how does the growth [1] read?
Its growth is 0.298 ± 0.017.

And the growth [2]?
The growth was 0.256 ± 0.0052.

What about the growth [3] of the same compound?
The growth was 0.203 ± 0.012.

What about the growth [4] of the same compound?
The growth was 0.173 ± 0.0063.

And the growth [5]?
The growth was 0.162 ± 0.0056.

Which growth [1] does the source give for `N[C@@H](Cc1ccc(O)c(O)c1)C(=O)O` [Levodopa] here?
The growth was 0.275 ± 0.015.

And the growth [2]?
The growth was 0.267 ± 0.015.

And the growth [3]?
The growth was 0.199 ± 0.028.

What about the growth [4] of the same compound?
Its growth is 0.178 ± 0.0063.

What about the growth [5] of the same compound?
The growth was 0.138 ± 0.0042.

What does the source list for `O=C(CCCN1CC=C(n2c(=O)[nH]c3ccccc32)CC1)c1ccc(F)cc1` [Droperidol]?
growth [1]: 0.241 ± 0.005; growth [2]: 0.225 ± 0.0067; growth [3]: 0.175 ± 0.014; growth [4]: 0.105 ± 0.0018; growth [5]: 0.152 ± 0.0037

With `CCCc1ncc(C[n+]2ccccc2C)c(N)n1` [Amprolium hydrochloride] as the compound, how does the growth [1] read?
The growth was 0.284 ± 0.029.

What about the growth [2] of the same compound?
Its growth is 0.2572 ± 0.0021.

And the growth [3]?
The growth was 0.207 ± 0.027.

What about the growth [4] of the same compound?
The growth was 0.18 ± 0.0063.

What about the growth [5] of the same compound?
The growth was 0.142 ± 0.0046.

Which growth [1] does the source give for `COc1ccc(C[C@@H]2c3cc(OC)c(OC)cc3CC[N@+]2(C)CCC(=O)OCCCCCOC(=O)CC[N@@+]2(C)CCc3cc(OC)c(OC)cc3[C@H]2Cc2ccc(OC)c(OC)c2)cc1OC` [Cisatracurium besylate] here?
Its growth is 0.307 ± 0.0083.

And the growth [2]?
Its growth is 0.242 ± 0.014.

And the growth [3]?
The growth was 0.166 ± 0.0072.

And the growth [4]?
Its growth is 0.119 ± 0.0042.

And the growth [5]?
Its growth is 0.156 ± 0.0018.

`O=C1C(=O)c2ccccc2C(O)=C1C1CCC(c2ccc(Cl)cc2)CC1` (stereo not given) [Atovaquone] was tested. Which growth [1] did it give?
The growth was 0.2 ± 0.0057.

What about the growth [2] of the same compound?
The growth was 0.182 ± 0.015.

What about the growth [3] of the same compound?
Its growth is 0.151 ± 0.015.

What about the growth [4] of the same compound?
Its growth is 0.105 ± 0.0069.

What about the growth [5] of the same compound?
Its growth is 0.133 ± 0.0044.
